# This is a sample that favours compounds with a hit; in the whole collection about 1.2% have one here.
# PolyA inh: yeast polyadenylation inhibition; hit rate 0.02% among 300,000; activity score, % at 12 µM; S. cerevisiae SKY197-pL101 polyadenylation reporter, beta-gal luminescence; efflux-impaired pdr1/pdr3 knockout yeast; score 100 = 6 SD above DMSO; AID 1875;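 active = lowest replicate activity score at least 50, where 100 means six control SD above control mean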;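 note: yeast exposed to compound for 9 h at 30 °C; higher score means more reporter readthrough which indicates perturbed polyadenylation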
# APOBEC3G inh: APOBEC3G (human) deaminase inhibition. recombinant A3G, ssDNA deamination FAM/TAMRA fluorescence. inhibition, % at 20 µM. hit rate 0.28% among 330,000. AID 493012;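 active = inhibition of at least 40% at 20 µM, with no more than 30% in the related APOBEC3A deaminase screen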;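 note: plate controls were DMSO wells with A3G for no effect and wells lacking A3G enzyme for full effect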
# Target sequence (Q9HC16 whole entry, looked up): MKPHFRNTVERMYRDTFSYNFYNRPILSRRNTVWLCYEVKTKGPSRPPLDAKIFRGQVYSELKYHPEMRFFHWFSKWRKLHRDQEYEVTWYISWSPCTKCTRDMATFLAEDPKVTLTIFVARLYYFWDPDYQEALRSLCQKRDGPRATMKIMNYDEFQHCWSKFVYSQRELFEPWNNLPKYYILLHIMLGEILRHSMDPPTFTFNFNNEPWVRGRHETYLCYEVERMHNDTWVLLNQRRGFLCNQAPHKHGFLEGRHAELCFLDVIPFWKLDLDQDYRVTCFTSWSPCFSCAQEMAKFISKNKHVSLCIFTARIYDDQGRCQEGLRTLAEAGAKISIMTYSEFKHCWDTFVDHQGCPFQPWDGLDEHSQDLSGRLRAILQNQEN
# A3A deaminase: inhibitors of human APOBEC3A DNA deaminase | recombinant A3A, FAM/TAMRA ssDNA deamination fluorescence | AID 493011 | P31941 | hit rate 0.41% among 330,000 | inhibition, % at 20 µM;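 active = at least 40% inhibition at 20 µM here, with at most 30% in a related deaminase screen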;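 note: plate controls were A3A with DMSO for no effect and wells lacking A3A enzyme for full effect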
# Target sequence (P31941 whole entry, looked up): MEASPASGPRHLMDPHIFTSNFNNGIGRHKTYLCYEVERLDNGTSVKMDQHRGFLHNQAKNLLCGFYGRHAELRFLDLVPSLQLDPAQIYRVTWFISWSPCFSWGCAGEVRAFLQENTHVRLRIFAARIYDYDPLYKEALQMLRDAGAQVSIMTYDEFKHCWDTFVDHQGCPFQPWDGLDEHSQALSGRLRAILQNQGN
# NALP1 inh: blocks the NALP1 inflammasome reconstituted in yeast. S. cerevisiae NALP1/ASC/caspase-1 growth, X-gal OD620, 72 h. inhibition, % at 10 µM. hit rate 0.61% among 280,000. AID 2071; in the data active = inhibition mostly above about 24%, no sharp cut-off; inactive = mostly below about 32%
# The depositor's hits bear a star; nt = no result given; + = active, no number.
SMILES,PolyA inh,APOBEC3G inh,A3A deaminase,NALP1 inh
Cc1cc(C(=O)N/N=C/c2ccc(Br)o2)n[nH]1,11.5,-2.0,-0.5,13.1
CN(C)CCN(C(=O)/C=C/c1cccs1)c1nc2c(F)cc(F)cc2s1,5.4,-6.1,-3.4,59.0*
CC(C)CC(=O)c1c(O)c(C=O)c(O)c2c1O[C@@]1(C)[C@@H](C2)C[C@H]2C[C@@H]1C2(C)C,nt,-5.5,0.1,nt
O=C(c1c[nH]c2ccccc12)C(O)C(c1ccccc1)N1CCOCC1 (stereo not given),2.9,-6.1,1.0,-7.0
C/C=C/c1ccc(OCC(=O)Nc2cc(OC)c(OC)c(OC)c2)c(OC)c1,-1.9,-0.7,0.0,8.0
COc1ccc(-n2cc(CN(C)CCO)c(-c3cccc(F)c3)n2)cc1,4.2,-5.0,-1.1,24.4*
COc1ccc(C(=O)NCCNC(C)=O)cc1S(=O)(=O)NCc1ccc(Cl)cc1,21.7,0.3,1.3,28.2*
CCC(C)C(=O)Nc1cccc(SC)c1 (stereo not given),7.2,-1.1,1.3,15.7
COc1ccc(-n2cc(CNCCc3cnc[nH]3)c(-c3cccc(F)c3)n2)cc1,7.0,-3.5,2.3,27.2*
COc1cccc(N2C(=O)Nc3ccc(Br)cc3C2(O)C(=O)NCCCN(C)C)c1 (stereo not given),-2.5,-3.1,-4.0,14.7
Cc1ccc(CN2C(=O)CCSc3ccc(Cl)cc32)cc1,-17.7,2.0,-3.5,35.5*
COCCNc1nc(-c2ccc(OC)cc2)c(-c2ccc(OC)cc2)s1,0.4,-5.3,-2.5,35.1*
CC(/C=C/c1ccco1)=N\NC(=O)CNc1ccc2ccccc2c1,-19.1,8.2,4.0,19.6*
CC(C)(C)c1cc2cccnc2n1Cc1cccc(Cl)c1,-5.0,-2.4,0.1,46.0*
C=CCNC(=O)C12CC3(C)CC(C)(CC(C)(C3)C1)C2,11.9,-5.2,2.3,-7.6
O=C(COC(=O)c1cc([N+](=O)[O-])ccc1N1CCOCC1)Nc1ncc(Cl)cc1Cl,-8.5,-0.7,10.7,14.8
CCOc1cc(-c2nc(-c3ccncc3)no2)cc(OCC)c1OCC,-21.5,-3.5,-7.5,22.0*
Cc1ccc(CNC(=O)C2CCC(=O)N2Cc2ccc(C)cc2)cc1 (stereo not given),10.5,-8.7,-1.7,21.2
Cc1cccc(CN2CCN(CCCc3ccccc3)CC2)c1,-18.5,-6.3,-2.1,31.0*
CC(=O)c1cccc(N(CC(=O)NC2CCCCC2)C(=O)CNC(=O)c2cccs2)c1,6.7,-1.3,-3.8,19.7
CCc1cc(C(=O)OCC(=O)N2CCC(c3ccccc3)=N2)sc1C,7.3,-5.2,6.5,13.9
Cc1ccc(NC(=S)NCC2CCCO2)cc1 (stereo not given),-2.2,-9.6,-9.0,32.9*
Cc1ccc(NC(=S)NCC2CCCO2)cc1C (stereo not given),7.5,1.1,4.5,3.7
Cc1ccc(NC(=O)C2CCN(C(=O)c3ccccc3C)CC2)nc1,37.8,-8.7,-3.7,nt
CC(=O)c1ccc(Nc2cc(C)nc3c(C)cccc23)cc1,-9.4,-2.5,-2.9,28.0*
SMILES,PolyA inh,APOBEC3G inh,A3A deaminase,NALP1 inh
C=CCc1c(C)c(C#N)c2nc3ccccc3n2c1NCCN(C)C,-21.6,8.6,2.6,33.3*
CCCCCCCCCCCCCCCC[n+]1cccc2ccccc21,nt,44.0,62.2,98.5*
CCCC(C)c1nnc(NC(=O)COc2ccc3c(c2)OCO3)s1 (stereo not given),16.1,-13.3,-0.3,11.8
O=C(CCN=C1NS(=O)(=O)c2ccccc21)OCc1ccccc1,5.8,12.5,2.5,nt
CCOC(=O)N1CCN(C(=O)CN2C(=O)COc3ccc(C(C)(C)C)cc32)CC1,0.6,-8.8,-1.4,26.4*
COc1cc(NC(=O)c2cccs2)cc(OC)c1,-14.1,-2.7,0.4,65.2*
O=C(NC(=O)c1ccccc1O)c1ccc2c(c1)CCO2,9.7,-2.9,0.7,nt
CN(C)CCN(C(=O)c1ccc2c(c1)CCCC2)c1nc2c(F)cccc2s1,3.9,-0.4,1.6,41.8*
Cc1ccc(C(C[N+](=O)[O-])c2c(N)n(C)c(=O)n(C)c2=O)cc1 (stereo not given),-22.2,-2.2,-2.0,+
COc1cc(S(=O)(=O)NCc2ccc3c(c2)OCO3)ccc1F,4.1,-4.9,-1.6,-5.4
COC(=O)c1sc(NC(=O)c2cc3c(s2)CCCC3)nc1C,43.2,-8.2,-0.5,32.9*
CCOC(=O)C[C@H]1c2cc(F)ccc2S(=O)(=O)N1C1CCCC1,5.8,-9.8,-0.3,nt
O=C(Oc1ccc([N+](=O)[O-])cc1)C1CC(=O)N(c2ccc3c(c2)OCCO3)C1 (stereo not given),nt,8.0,15.0,nt
COc1cc(C)ccc1OCc1cc(C(=O)NC(C)Cn2cncn2)no1 (stereo not given),4.6,-10.2,-0.4,6.9
CCc1ccc(NC(=O)c2c(Cl)nc(C)c(Cl)c2C)cc1,-0.2,0.4,-0.5,2.7
CC(=O)Nc1ccc(C(C#N)c2ccccc2)cc1 (stereo not given),-1.3,7.2,-1.9,2.1
Nn1c(Cc2ccccc2F)n[nH]c1=S,-9.9,12.4,-4.0,-14.0
CCN(CC)C(=O)CC(c1ccc(N(C)C)cc1)c1c(OC)cc(OC)c2c(-c3ccccc3)cc(=O)oc12 (stereo not given),-15.1,-7.0,-3.3,4.4
CSc1ccc(/C=C/C(=O)c2ccc(NC(C)=O)cc2)cc1,3.1,1.4,1.1,53.2*
Cc1cc(C)c(NC(=O)C2CCCCN2C)c(C)c1 (stereo not given),10.9,-0.5,0.4,40.2*
CC(=O)N1CCN(C(=S)c2cccc([N+](=O)[O-])c2)CC1,-9.9,-8.9,-6.1,19.0
COc1ccc(-c2cc(C(F)F)n3ncc(C(=O)Nc4cc(C)on4)c3n2)cc1,-7.5,-3.5,-0.1,42.9*
COc1ccccc1NC(=O)/C(C#N)=C/c1cccn1C,-15.8,0.4,3.0,nt
CCCCn1c(/C=C/c2ccco2)nc2ccccc21,-26.0,6.0,6.7,54.9*
COc1ccc(C(=O)O)cc1S(=O)(=O)Nc1cc(Cl)ccc1N1CCOCC1,nt,-4.8,-3.0,nt
SMILES,PolyA inh,APOBEC3G inh,A3A deaminase,NALP1 inh
CCN(C[C@H]1N[C@@](C)(C(=O)OC)[C@H]2C(=O)N(C)C(=O)[C@@H]12)S(=O)(=O)c1ccc(OC)cc1,nt,-4.4,-1.3,nt
CCOC(=O)c1c(-c2ccccc2)cn2ccccc12,-21.6,1.5,1.9,25.1*
COc1cc(NC(C)CCCN)c2ncccc2c1Oc1ccccc1 (stereo not given),2.4,0.0,-2.4,58.1*
O=C(COC(=O)Cc1ccc(S(=O)(=O)N2CCOCC2)s1)Nc1ccccc1,nt,-9.4,-5.3,nt
COc1ccc(-c2noc(N3CCC(C(=O)Nc4ccccc4OC)CC3)n2)cc1,3.7,-0.5,-2.7,13.9
O=C(c1cc2ccccc2o1)N1CCN(C/C=C/c2ccccc2)CC1,-10.0,-7.9,-2.9,43.6*
CCc1nnc(NC(=O)C2CCN(C(=O)c3ccco3)CC2)s1,16.9,-2.1,-0.9,2.3

# Bioassay records as filed in PubChem BioAssay.
